{"source": "PubChem BioAssay (NCATS)", "note": "Records with an inconclusive call do not appear. A number with no mark means an inactive call. Activity calls are given as the source filed them. Calls come from the whole dose curve. Where a SMILES comes first, the peptide text is derived from it. [ ]: non-standard residue; d: D form. pGlu = O=C1CC[C@@H](C(=O)O)N1; Thz = O=C(O)[C@@H]1CSCN1"}
{"assay": "S16 Schwann cell PMP22 intronic element beta-lactamase assay (AID 624044); note: nearly all actives have a fitted effect of over 15% in size; note: potency is the fitted concentration of half-maximal effect;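 for ratio activity, negative = inhibition: 0% = DMSO and -100% = potassium clavulanate positive control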", "details": "S16 rat Schwann cells, PMP22 element beta-lactamase FRET, 24 h; series mostly up to 38.3 µM; ratio activity, negative = inhibition: at the top concentration", "method_in_brief": "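Rat S16 Schwann cells with beta-Lac driven by a PMP22 intronic element, compound-treated 24 h at 37 °C. LiveBLAzer FRET B/G read: 460 nm normalized to potassium clavulanate vs DMSO; 535 nm FRET as viability; concentration-effect curves classified.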", "units": {"ratio activity, negative = inhibition": "%"}}
{"smiles": "COc1cc(/C=C/C(=O)CC(=O)/C=C/c2ccc(O)c(OC)c2)ccc1O", "ratio activity, negative = inhibition": -4.72}
{"smiles": "O=C1CN(/N=C/c2ccc(-c3ccc([N+](=O)[O-])cc3)o2)C(=O)N1", "ratio activity, negative = inhibition": -16.6}
{"smiles": "O=C1CC[C@@H](C(=O)N2CSC[C@H]2C(=O)O)N1", "note": "([pGlu]-[Thz]-OH)", "ratio activity, negative = inhibition": 6.91}
{"smiles": "CC1(C)S[C@@H]2[C@H](NC(=O)[C@H](NC(=O)N3CCN(S(C)(=O)=O)C3=O)c3ccccc3)C(=O)N2[C@H]1C(=O)O", "ratio activity, negative = inhibition": 4.38}
{"smiles": "Cc1ccc(O)c(-n2nc3ccccc3n2)c1", "ratio activity, negative = inhibition": 0.634}
{"smiles": "CCOC(=O)c1ccccc1O", "ratio activity, negative = inhibition": 1.84}
{"smiles": "CCCCC[C@H](O)/C=C/[C@@H]1[C@@H](C/C=C\\CCCC(=O)O)[C@@H](O)C[C@H]1O", "ratio activity, negative = inhibition": 0.708}
{"smiles": "CCCCCC[C@@H](O)C/C=C\\CCCCCCCC(=O)O", "ratio activity, negative = inhibition": -7.1}
{"smiles": "O=C(Nc1ccc(C(=O)O)c(O)c1)c1ccccc1", "ratio activity, negative = inhibition": 4.94}
{"smiles": "CCCCCCCCCCCCCCCC(=O)OC(C)C", "ratio activity, negative = inhibition": 4.15}
{"smiles": "CN(C)c1ccc(C(=C2C=CC(=[N+](C)C)C=C2)c2ccccc2)cc1", "Potency": "3.98 µM (active)"}
{"smiles": "O=C(/C=C/c1ccccc1)NCCO", "ratio activity, negative = inhibition": 8.5}
